Source: PubChem BioAssay AID1159580 (chemical genetic matrix, 2015)
In all, about 5,500 compounds went through this assay and about 2,000 (36%) were called active. Inconclusive results (about 18%) are left out. Cut-off read from the data, not from the text of the source: active = normalized growth mostly below about 0.91 (no sharp cut-off); inconclusive = no clear call, values can overlap the other calls; inactive = mostly above about 0.92. The list shows a part of the results.

Experiment: chemical genetic growth profiling, strain panel (AID 1159580);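 note: tested at 20 µM; growth read once vehicle control cultures reached saturation at 30 °C; 1 = growth at the plate median or of vehicle wells; lower values mean less growth of the strain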
Settings: growth OD

Measured: normalized growth

O=C1CC(c2ccc(O)cc2)Oc2ccccc21 (stereo unspecified)
inactive: S. cerevisiae deletion strains, locus YBR021W, strain FUR4, hits give low values 0.896 | S. cerevisiae deletion strains, locus YBR229C, strain ROT2, hits give low values 0.918 | S. cerevisiae deletion strains, locus YDL185W, strain tfp1, hits give low values 0.907 | S. cerevisiae deletion strains, locus YDR150W, strain NUM1, hits give low values 0.919 | S. cerevisiae deletion strains, locus YGL078C, strain dbp3, hits give low values 0.944 | S. cerevisiae deletion strains, locus YHR200W, strain rpn10, hits give low values 0.924 | S. cerevisiae deletion strains, locus YIL073C, strain SPO22, hits give low values 0.786 | S. cerevisiae deletion strains, locus YIL125W, strain kgd1, hits give low values 0.94 | S. cerevisiae deletion strains, locus YKL009W, strain mrt4, hits give low values 0.976 | S. cerevisiae deletion strains, locus YLR102C, strain apc9, hits give low values 0.928 | S. cerevisiae deletion strains, locus YLR371W, strain rom2, hits give low values 0.927 | S. cerevisiae deletion strains, locus YNL128W, strain TEP1, hits give low values 0.923 | S. cerevisiae deletion strains, locus YNR052C, strain pop2, hits give low values 0.92 | S. cerevisiae deletion strains, locus YOL012C, strain htz1 0.38 | S. cerevisiae deletion strains, locus YOR061W, strain CKA2, hits give low values 0.931 | S. cerevisiae deletion strains, locus YOR069W, strain VPS5, hits give low values 0.946 | S. cerevisiae deletion strains, locus YPL241C, strain CIN2, hits give low values 0.935 | S. cerevisiae deletion strains, locus YPR141C, strain kar3, hits give low values 0.923 | S. cerevisiae deletion strains, locus YPR167C, strain met16, hits give low values 0.93
active: S. cerevisiae deletion strains, locus YAL013W, strain DEP1, hits give low values 0.894 | S. cerevisiae deletion strains, locus YCL029C, strain bik1, hits give low values 0.858 | S. cerevisiae deletion strains, locus YDL035C, strain GPR1, hits give low values 0.844 | S. cerevisiae deletion strains, locus YDL074C, strain BRE1, hits give low values 0.632 | S. cerevisiae deletion strains, locus YDL101C, strain DUN1, hits give low values 0.862 | S. cerevisiae deletion strains, locus YDL134C, strain PPH21, hits give low values 0.798 | S. cerevisiae deletion strains, locus YDL192W, strain arf1, hits give low values 0.818 | S. cerevisiae deletion strains, locus YDR101C, strain arx1, hits give low values 0.865 | S. cerevisiae deletion strains, locus YDR162C, strain NBP2, hits give low values 0.489 | S. cerevisiae deletion strains, locus YDR318W, strain mcm21, hits give low values 0.746 | S. cerevisiae deletion strains, locus YDR388W, hits give low values 0.897 | S. cerevisiae deletion strains, locus YDR502C, strain sam2, hits give low values 0.815 | S. cerevisiae deletion strains, locus YEL061C, strain CIN8, hits give low values 0.879 | S. cerevisiae deletion strains, locus YER110C, hits give low values 0.855 | S. cerevisiae deletion strains, locus YER155C, strain BEM2, hits give low values 0.769 | S. cerevisiae deletion strains, locus YER167W, strain BCK2, hits give low values 0.687 | S. cerevisiae deletion strains, locus YGL086W, strain mad1, hits give low values 0.848 | S. cerevisiae deletion strains, locus YGL248W, strain PDE1, hits give low values 0.795 | S. cerevisiae deletion strains, locus YGR078C, strain PAC10, hits give low values 0.694 | S. cerevisiae deletion strains, locus YGR135W, strain pre9, hits give low values 0.787 | S. cerevisiae deletion strains, locus YGR229C, strain SMI1, hits give low values 0.538 | S. cerevisiae deletion strains, locus YGR252W, strain gcn5, hits give low values 0.718 | S. cerevisiae deletion strains, locus YHR030C, strain SLT2, hits give low values 0.704 | S. cerevisiae deletion strains, locus YHR079C, strain IRE1 (second series), hits give low values 0.8 | S. cerevisiae deletion strains, locus YHR094C, strain hxt1, hits give low values 0.917 | S. cerevisiae deletion strains, locus YHR129C, strain ARP1, hits give low values 0.795 | S. cerevisiae deletion strains, locus YIL066C, strain RNR3, hits give low values 0.851 | S. cerevisiae deletion strains, locus YIR030C, strain dcg1, hits give low values 0.86 | S. cerevisiae deletion strains, locus YJL095W, strain BCK1, hits give low values 0.386 | S. cerevisiae deletion strains, locus YJL134W, strain LCB3, hits give low values 0.919 | S. cerevisiae deletion strains, locus YJL168C, strain set2, hits give low values 0.926 | S. cerevisiae deletion strains, locus YJL187C, strain SWE1 (second series), hits give low values 0.817 | S. cerevisiae deletion strains, locus YJR043C, strain POL32, hits give low values 0.76 | S. cerevisiae deletion strains, locus YJR075W, strain HOC1, hits give low values 0.755 | S. cerevisiae deletion strains, locus YKL068W, hits give low values 0.924 | S. cerevisiae deletion strains, locus YKL085W, strain MDH1 (second series), hits give low values 0.923 | S. cerevisiae deletion strains, locus YKL085W, strain MDH1, hits give low values 0.923 | S. cerevisiae deletion strains, locus YKL190W, strain CNB1, hits give low values 0.874 | S. cerevisiae deletion strains, locus YKR001C, strain vps1, hits give low values 0.598 | S. cerevisiae deletion strains, locus YLR039C, strain RIC1, hits give low values 0.479 | S. cerevisiae deletion strains, locus YLR058C, strain SHM2, hits give low values 0.829 | S. cerevisiae deletion strains, locus YLR262C, strain YPT6, hits give low values 0.498 | S. cerevisiae deletion strains, locus YLR268W, strain sec22, hits give low values 0.784 | S. cerevisiae deletion strains, locus YLR330W, strain CHS5, hits give low values 0.82 | S. cerevisiae deletion strains, locus YLR342W, strain FKS1 (second series), hits give low values 0.563 | S. cerevisiae deletion strains, locus YLR418C, strain cdc73, hits give low values 0.471 | S. cerevisiae deletion strains, locus YML016C, strain PPZ1, hits give low values 0.905 | S. cerevisiae deletion strains, locus YML032C, strain rad52, hits give low values 0.696 | S. cerevisiae deletion strains, locus YML124C, strain tub3, hits give low values 0.918 | S. cerevisiae deletion strains, locus YMR078C, strain ctf18, hits give low values 0.808 | S. cerevisiae deletion strains, locus YMR223W, strain ubp8, hits give low values 0.807 | S. cerevisiae deletion strains, locus YMR263W, strain SAP30, hits give low values 0.823 | S. cerevisiae deletion strains, locus YMR307W, strain GAS1, hits give low values 0.56 | S. cerevisiae deletion strains, locus YNL067W, strain RPL9B, hits give low values 0.81 | S. cerevisiae deletion strains, locus YNL153C, strain GIM3, hits give low values 0.837 | S. cerevisiae deletion strains, locus YNL233W, strain BNI4, hits give low values 0.73 | S. cerevisiae deletion strains, locus YNL250W, strain rad50, hits give low values 0.876 | S. cerevisiae deletion strains, locus YNL271C, strain bni1, hits give low values 0.915 | S. cerevisiae deletion strains, locus YNL298W, strain CLA4, hits give low values 0.903 | S. cerevisiae deletion strains, locus YNL307C, strain MCK1, hits give low values 0.176 | S. cerevisiae deletion strains, locus YNL322C, strain KRE1, hits give low values 0.9 | S. cerevisiae deletion strains, locus YOL006C, strain TOP1, hits give low values 0.462 | S. cerevisiae deletion strains, locus YOL147C, strain pex11, hits give low values 0.662 | S. cerevisiae deletion strains, locus YOR136W, strain idh2, hits give low values 0.92 | S. cerevisiae deletion strains, locus YOR144C, strain elg1, hits give low values 0.911 | S. cerevisiae deletion strains, locus YOR184W, strain ser1, hits give low values 0.465 | S. cerevisiae deletion strains, locus YOR316C, strain cot1, hits give low values 0.916 | S. cerevisiae deletion strains, locus YPL055C, strain LGE1, hits give low values 0.712 | S. cerevisiae deletion strains, locus YPR119W, strain clb2, hits give low values 0.89 | S. cerevisiae deletion strains, locus YPR163C, strain tif3, hits give low values 0.451 | S. cerevisiae deletion strains, strain wtn01, hits give low values 0.807 | S. cerevisiae strains, strain wild type, hits give low values 0.838
